Out of some 310,000 compounds screened, about 11,000 (3.5%) were called active. Entries that show only a call come without a potency. Another 8% or so got no clear call; they are omitted. The call rests on the fitted dose curve; in most records, active means well fitted inhibition curve with a large enough effect; inconclusive means small, poorly fitted or top-dose-only effect, or effect the other way; inactive means flat fitted curve, though single readings scatter. The sample as a whole holds a higher share of actives than the screen did.
Assay: VP16 counterscreen qHTS for inhibitors of ROR gamma transcriptional activity;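 further: Gal4-VP16 expression switched on by copper sulfate through the metallothionein promoter; nearly all actives have a fitted effect of over 50% in size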
Settings: Drosophila S2 Gal4-VP16 UAS-luciferase, luminescence, 20 h; series mostly up to 53.6 µM
For `CNc1nc(-c2ccccc2OC)nc2ccccc12`, the Potency was “inactive”. With `CCc1cccc(OC2OC(CO)C(O)C(O)C2NC(C)=O)c1` (configuration not stated) the Potency was “inactive”. In the case of `COc1cccc(CNC(=O)CCCC(=O)Nc2cccc([N+](=O)[O-])c2)c1`, the Potency is reported as “inactive”. In the case of `Cc1cc(NC(=O)c2ccccc2C)no1`, the Potency is reported as “inactive”. With `Cc1cc(Cl)c2oc(C(=O)N(C)C(C)c3ccccn3)c(C)c2c1` (configuration not stated) the Potency was “inactive”. For `Cc1ncoc1C(=O)N1CCCC(C(=O)c2ccc3c4c(cccc24)CC3)C1` (configuration not stated), the Potency was “inactive”. With `O=S(=O)(c1cccc(Cn2nnc(-c3ccc(F)cc3)n2)c1)N1CCOCC1` the Potency was 11.2 µM (active). With `CCN(CC)c1ccc(C(=O)NNC(=O)CCc2nc3ccccc3c(=O)[nH]2)cc1` the Potency was “inactive”. For `O=S(=O)(c1ccccc1)c1nc(-c2ccccc2)oc1NCCCN1CCOCC1`, the Potency was “inactive”. With `Cc1ccccc1NC(=O)c1ccccc1NS(=O)(=O)c1cccc2cccnc12` the Potency was “inactive”. For `COC(=O)N/N=C/c1cn(CCCOc2ccc(C)cc2)c2ccccc12`, the Potency was 1 µM (active). For `CCCCCCCCn1c2c(c(=N)c3c1CCC3)CCCC2`, the Potency was 2.51 µM (active). With `CN1CCN(C(=O)c2cnn(-c3ccccc3)c2NC(=O)c2ccc([N+](=O)[O-])cc2)CC1` the Potency was “inactive”. With `Cc1cc(=O)[nH]c(=S)[nH]1` the Potency was “inactive”. With `CN(C)/N=C/c1cc(Cl)cc([N+](=O)[O-])c1O` the Potency was “inactive”. In the case of `CCOC(=O)c1csc(CCNC(=O)c2oc3c(Cl)cc(C)cc3c2C)n1`, the Potency is reported as “inactive”. With `Cn1cncc1COC(=O)c1ccc(Cl)cc1` the Potency was “inactive”. For `CCCC1CCC(=NNC(=S)NCCc2ccccc2)CC1` (configuration not stated), the Potency was 11.2 µM (active). For `Cc1cccn2c(=O)c(/C=C(\C#N)C(N)=O)c(N3CCCCCC3)nc12`, the Potency was “inactive”. For `O=c1[nH][nH]c(=O)c2cc(N3CCCC3)ccc12`, the Potency was “inactive”. In the case of `COc1ccc(N2CCC(CNC(=S)Nc3c(C)cccc3C)C2)cc1` (configuration not stated), the Potency is reported as 2.24 µM (active). In the case of `O=C1c2cccc3cc(Br)cc(c23)C(=O)N1Nc1ccccc1`, the Potency is reported as “inactive”. With `C=CS(=O)c1sc(Cl)c(N2CCOCC2)c1[N+](=O)[O-]` (configuration not stated) the Potency was 3.98 µM (active). With `COc1cc(NC(=O)C2=CC(c3ccc(C)cc3)=NS(=O)(=O)N2C)cc(OC)c1OC` the Potency was “inactive”. In the case of `O=C(Nc1cccc(Cl)c1)Nc1nnc(-c2ccccc2)o1`, the Potency is reported as “inactive”. For `NCCCCCC(=O)N/N=C/c1ccc2nccnc2c1`, the Potency was “inactive”. For `O=C(NCCNc1ccc([N+](=O)[O-])cc1Cl)c1ccccc1F`, the Potency was “inactive”. With `CN(C)c1nc(=Nc2cccc(Cl)c2)ss1` the Potency was 0.891 µM (active). In the case of `Cc1cc(C(=O)NCCc2ccc(Cl)cc2)c(C)o1`, the Potency is reported as “inactive”. For `CC(=O)c1ccc(N2CCN(CC(=O)Nc3ccccc3N3CCOCC3)CC2)cc1`, the activity, negative = inhibition was -11.4% [at 10 µM] (inactive). In the case of `COCc1cc(C)n(CC(=O)NCC2CCCO2)c(=O)c1C#N` (configuration not stated), the Potency is reported as “inactive”. For `O=C(NC(=S)N1CCCCC1c1cccnc1)c1ccccc1` (configuration not stated), the Potency was 4.47 µM (active). With `CCN1CCN(CCNC(=O)c2ccc3c(c2)NC(=O)/C(=C\c2ccc(OC)c(OC)c2)S3)CC1` the Potency was “inactive”. For `CN(C)/C=C1/C(=O)Nc2ccccc21`, the Potency was “inactive”. For `O=C(NCCNc1ccccc1[N+](=O)[O-])c1ccccc1F`, the Potency was “inactive”. In the case of `CN1CCN(CCCNC(=O)c2ccc(/C=C3\Oc4ccccc4N(Cc4ccc(Cl)cc4)C3=O)cc2)CC1`, the Potency is reported as 11.2 µM (active). For `Cc1cccc(NC(=O)COC(=O)CCc2ccccc2)c1C`, the Potency was “inactive”. With `Cc1occc(=O)c1OCc1c(Cl)cccc1Cl` the Potency was “inactive”. With `O=C(N/N=C/c1ccc(OCc2ccccc2)cc1)c1ccc(O)cc1` the Potency was 11.2 µM (active). With `Cc1ccccc1NC(=S)NC(=O)Cc1ccc(Cl)cc1` the Potency was 7.08 µM (active). For `CC(C)=CCN1CCN(Cc2cc3ccccc3[nH]2)CC1CCO` (configuration not stated), the Potency was “inactive”. With `CN(C)S(=O)(=O)c1ccc(NC(=O)COC(=O)c2n[nH]c3ccccc23)cc1` the Potency was 8.91 µM (active). With `Cc1[nH]c2ccccc2c1C(=O)CN1CC(C)CC(C)C1` (configuration not stated) the Potency was “inactive”. With `COc1ccc(-c2c(C)cc3oc(=O)cc(-c4ccccc4)c3c2C)cc1OC` the Potency was “inactive”. In the case of `COc1ccc(NC(=O)CCCNC(=O)Cn2cnc3sc4c(c3c2=O)CCCC4)cc1OC`, the Potency is reported as “inactive”. In the case of `CN(Cc1ccccc1)C(=O)C(=O)c1cn(CC(=O)N2CCCC2)c2ccccc12`, the Potency is reported as “inactive”. With `c1ccc(-c2nc(NCc3ccco3)c3ccccc3n2)cc1` the Potency was “inactive”. For `N#CCC(=O)NC1CCC(CC2CCC(NC(=O)CC#N)CC2)CC1` (configuration not stated), the Potency was “inactive”. With `C/C(=N\O)C1(C)N(O)C(C)(C)C(c2ccc(Br)cc2)=[N+]1[O-]` (configuration not stated) the Potency was “inactive”. In the case of `COc1ccc(-c2csc(NC(=O)c3ccc(N4C(=O)CCC4=O)cc3)n2)cc1OC`, the Potency is reported as “inactive”. For `O=C(Nc1ccccc1N1CCCC1)c1ccc2ccccc2c1`, the Potency was “inactive”. With `O=C1NCC(=O)N(Cc2ccccc2)/C1=C/c1ccccc1` the Potency was “inactive”. In the case of `O=C(Nc1nnc(-c2ccccc2)o1)c1cc(-c2cccs2)nc2ccccc12`, the Potency is reported as 1 µM (active). With `CC(NC(=S)Nc1ccc(OC(F)F)cc1)c1ccc(F)cc1` (configuration not stated) the Potency was 12.6 µM (active). For `COc1ccc(-c2c(C)cc3oc(=O)cc(-c4ccccc4)c3c2C)cc1F`, the Potency was “inactive”. With `FC(F)(F)c1cccc(N/N=C/c2ccccc2)c1` the Potency was “inactive”. With `CC(C)(C)c1cc[n+](-c2[nH]c(=O)sc2/C=N/N=C(\[O-])c2ccccc2)cc1` the Potency was “inactive”. With `O=C(NC1CCCC1)C(c1c(F)cccc1Cl)N(C(=O)c1csnn1)C1CC1` (configuration not stated) the Potency was “inactive”. With `CCS(=O)(=O)N1Cc2ccccc2CC1C(=O)Nc1ccc(OC)cc1OC` (configuration not stated) the Potency was “inactive”. In the case of `C=C1/C(=C\C=C2\CCCC3(C)C2CCC3C(C)/C=C/C(O)C2CC2)CC(O)CC1O` (configuration not stated), the Potency is reported as 12.6 µM (active). In the case of `COc1ccc(Cl)cc1NC(=O)c1cccc(N2C(=O)C3CC=CCC3C2=O)c1` (configuration not stated), the Potency is reported as “inactive”. For `Nc1nc(Nc2ccccc2F)nc(NC2CCCCC2)c1[N+](=O)[O-]`, the Potency was “inactive”. For `CCOc1ccc(N/C=C/C(=O)c2cc(OC)c(OC)c(OC)c2)cc1`, the Potency was “inactive”. In the case of `S=c1[nH]nc(-c2ccncc2)n1/N=C/c1ccccc1Cl`, the Potency is reported as “inactive”. With `O=C1CC(Sc2ncn[nH]2)C(=O)N1c1ccccc1` (configuration not stated) the Potency was “inactive”. In the case of `COc1ccc(/C=C2\SC(=O)N(CCC(=O)NCCCn3ccnc3)C2=O)cc1`, the Potency is reported as “inactive”. In the case of `C=C(C(C)=O)C(O)c1cccs1` (configuration not stated), the Potency is reported as “inactive”.
Potency means the concentration at half of the fitted maximal effect.
